The whole screen tested about 48,000 compounds, of which about 13,000 (27%) showed an effect of 50% or more. The list shows a part of the results.
Each molecule was assayed on Wolbachia pipientis (assay: Anti-Wolbachia Cell-Based Screen). Conditions: 5 µM.
Assay type: functional
Parameters: scale not given: in the data most compounds retested in dose-response had high values

SMILES	Percent Effect [%]
CCN(CC)c1ccc(CNC(=O)c2cccc(C)n2)cn1	13.97
CC(C)[C@H](NS(C)(=O)=O)C(=O)NCc1cc(-c2cccc(Cl)c2)nn1C	123.3
CN(Cc1c(Cl)ccc2cccnc12)CC(C)(CO)CO	4.13
Cc1cccc(-c2nnn3c2COC(CNS(=O)(=O)C2CC2)C3)c1 (configuration not stated)	-1.824
CCc1ncc(C(=O)NCCNc2ccncc2)s1	82.39
CNc1cc(C2CCCN2Cc2ccccc2C(=O)O)ccn1 (configuration not stated)	-9.621
N#Cc1cnc(NC2CCN(C(=O)C3CC3)CC2)c(Cl)c1	-2.67
CC(=O)c1ccc(N2CCC3(CCC(=O)N(CCCO)C3)CC2)nc1	-7.997
O=c1c2ccccc2nnn1CN(CC1CCOC1)C1CC1 (configuration not stated)	-7.02
CC(C)OCCOCc1cccc(NC(=O)NCC(=O)N(C)C)c1	-22.62
Cc1cccc(-c2ccc(C(=O)NCCN(C)C3CC3)c(=O)[nH]2)c1	-2.901
N#CC1(NC(=O)CN2CCc3c(ncn3C3CC3)C2)CCCC1	-4.395
O=S(=O)(c1ccc(Cl)cc1)N1CCC(OCc2ccccn2)C1 (configuration not stated)	-17.23
CCn1cc(C(=O)NC2CCN(S(C)(=O)=O)CC2)c2ccccc21	-0.7206
O=C1NCCCCC1NC(=O)C1(c2cccc(Cl)c2)CC1 (configuration not stated)	-14.19
CC(C)Cc1noc(CN2CCN(C(=O)c3ccco3)CC2)n1	-2.17
COc1ccc(C(=O)N2CCCCC2Cn2cccn2)c(F)c1 (configuration not stated)	4.231
CS(=O)(=O)c1nccn1Cc1ccc(OC(F)F)cc1	-0.8084
Cc1cc(C(=O)NCC(c2ccccc2Cl)N2CCOCC2)on1 (configuration not stated)	-6.198
Cc1nc(C)n(CC2CCCN(CCOc3ccccc3C#N)C2)n1 (configuration not stated)	99.48
CC(CNC(=O)c1cnc[nH]1)Oc1ccccc1Br (configuration not stated)	110.9
CCC(Cn1ccnc1)n1cnc2c(C)csc2c1=O (configuration not stated)	163.7
CCc1noc(C(C)N(C)CC(=O)Nc2c(C)cccc2C)n1 (configuration not stated)	-11.68
Oc1cc(CCC2CCCCN2)cc(-c2ccncc2)c1 (configuration not stated)	23.52

SMILES	Percent Effect [%]
Cc1cc(CS(=O)(=O)NCC2CCCCC2)on1	-6.001
CN(CCN1CCCCCC1)C(=O)c1cc(CN2CCCC(O)C2)on1 (configuration not stated)	-22.76
CNC(=O)c1n[nH]c2c1C(c1cccc3[nH]ccc13)CC(=O)N2 (configuration not stated)	8.838
CCCc1nccn1-c1cccc(C(C)O)c1 (configuration not stated)	0.8056
CCCn1nccc1C(=O)N1CCN(C(=O)C2CC2)[C@@H]2CS(=O)(=O)C[C@@H]21	17.33
CCn1c(C2CCCN(Cc3ccnc4ccccc34)C2)nn(C)c1=O (configuration not stated)	0.7157
COc1ccc(F)c(-c2cc(O)nc(N)n2)c1	-16.24
Cc1nc(C)n(CC2CN(Cc3cc(C#N)ccc3F)CCO2)n1 (configuration not stated)	105.5
Cc1ccc(OC2(C(=O)O)CCN(C(=O)c3ccsc3)CC2)cn1	-3.963
CCc1noc(C(C)N(C)CC(=O)Nc2ccc(C)cc2)n1 (configuration not stated)	3.049
C[C@@H]1CN(c2ccc(Cl)cn2)C[C@]1(C)O	110.4
COc1ccc(C(C)NCCC(N)=O)cc1F (configuration not stated)	53.8
Cc1cnc(-c2nc(C3CCN(Cc4ccccc4Cl)CC3)no2)cn1	142.3
CC(=O)NCC(=O)N(CCN1CCOCC1)Cc1ccco1	-7.485
CC1(C)CN(C(=O)c2cc(F)cc3[nH]cnc23)CCS1	94.05
CCCS(=O)(=O)N1CCN(c2cc(-n3cnc(C)c3C)ncn2)CC1	-4.672
O=C(O)C(F)(F)F.O=C([C@H]1COC[C@H]2CN(c3ncc(F)cn3)C[C@H]21)N1CCOCC1	-8.043
COc1ccc(OCC(=O)NS(=O)(=O)c2cc(F)ccc2F)cc1	18.57
COc1ccc2c(c1)ncn2C[C@]1(O)CCCN2CCCC[C@@H]21	108.1
Cc1cc(CC(=O)NC2CCCN(Cc3ccccc3)C2=O)n[nH]1 (configuration not stated)	128.5
NCC1Cc2cc(-c3cncc(C(=O)N4CCCCC4)n3)cc(F)c2O1 (configuration not stated)	-1.954
CCc1c(C)nn(CCNC(=O)c2cc(C3CC3)n[nH]2)c1C	1.187
c1csc(-c2nc(CN3CCn4c(nnc4C4CC4)C3)co2)c1	-3.067
